{
  "source": "PubChem BioAssay (Tox21)",
  "note": "Unmarked numbers belong to inactive results. The call rests on the fitted dose curve. On the % scale 0 is the no-effect control and ±100 the full control effect.",
  "data": [
    {"experiment": "qHTS assay to identify small molecule agonists of the sonic hedgehog signaling (Shh) pathway (AID 1259368);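 further: NIH/3T3-derived 3T3Gli1-Luc cells carrying a stable Gli1-driven firefly luciferase reporter; nearly all actives have a fitted effect of over 15% in size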", "conditions": "NIH/3T3 Gli1-Luc reporter, luciferase, 24 h; series mostly up to 92.4 µM; activity change: at the top concentration", "from_the_text": "National Center for Advancing Translational Sciences [NCATS]\nNIH Chemical Genomics Center [NCGC]\nU.S. Environmental Protection Agency [EPA]\nNational Institutes of Environmental Health Sciences [NIEHS]\nNational Toxicology Program [NTP]\nThe sonic hedgehog (Shh) pathway is essential for normal embryonic development. Dysregulation of the Shh pathway can cause severe developmental defects in organs. Therefore chemicals that interfere with the pathway are potential developmental toxicants. A cell line designated 3T3Gli1-Luc (DMB/OARSA/CFSAN/FDA, Laurel, MD), a NIH/3T3 derived clone containing stably integrated Gli1-Luc reporter is used to detect chemical interference of the Shh pathway, by changes in the expression of the firefly Luc gene under the control of the Gli1 transcriptional response element. This cell line was used to screen Tox21 libraries for identifying and prioritizing the potential developmental toxicants that interfere Shh pathway.\n3T3 Gli1-Luc cells were dispensed at 2,000 per well in 5uL of culture medium into white solid bottom 1536-well plates (Greiner Bio-One, Monroe, NC) using a Multidrop Combi (Thermo Scientific, Waltham, MA) dispenser. The assay plates were incubated at 37 C and 5% CO2 for 4hr, and then 23nL of compounds dissolved in DMSO and positive control were transferred using a Pintool station (Wako, San Diego, CA). The assay plates were incubated at 37C and 5% CO2 for 24hr. For luciferase read, 4uL of Amplite Luciferase reporter gene assay reagent (AAT Bioquest, Inc. Sunnyvale, CA) was added to each well of the assay plates using Flying Reagent Dispenser (FRD, Aurora Discovery, San Diego, CA) and incubated at room temperature for 30min. The luminescence signal was measured using a ViewLux plate reader (Perkin Elmer, Shelton, CT).", "values": [
      {"smiles": "CC(C=O)c1ccccc1", "note": "(stereo not given)", "activity change": "-0.27%"},
      {"smiles": "Cc1cc(Br)ccc1NC(=O)CCl", "activity change": "-11.4%"},
      {"smiles": "CCN(CC)c1ccc2c(c1)Oc1cc(N(CC)CC)ccc1C21OC(=O)c2ccccc21", "activity change": "-0.815% [at 42.5 µM, hits give high values]"},
      {"smiles": "ClC(c1ccccc1)(c1ccccc1)c1ccccc1", "activity change": "1.4%"},
      {"smiles": "Nc1cccnc1N", "activity change": "0.489%"},
      {"smiles": "NC(=O)c1ccccc1Cl", "activity change": "-0.231%"},
      {"smiles": "Cn1c(=O)[nH]c2ncn(C)c2c1=O", "activity change": "-0.865%"},
      {"smiles": "C=Cc1ccncc1", "activity change": "-1.08%"},
      {"smiles": "C=C[Si](C)(C)Cl", "activity change": "1.18% [at 8.39 µM, hits give high values]"},
      {"smiles": "Cc1cccc(C)c1C", "activity change": "-1.04%"},
      {"smiles": "N#Cc1nc(Cl)c(Cl)c(Cl)c1Cl", "activity change": "-11.9%"},
      {"smiles": "C/C(=N\\[Si](C)(C)C)O[Si](C)(C)C", "activity change": "-0.482%"},
      {"smiles": "CO[Si](OC)(c1ccccc1)c1ccccc1", "activity change": "-9.99%"},
      {"smiles": "C/C=C/C(=O)OCC(C)C", "activity change": "1.18%"},
      {"smiles": "Cc1c[nH]c(=O)[nH]c1=O", "activity change": "-1.49%"},
      {"smiles": "O=C(Nc1ccc([N+](=O)[O-])cc1)Nc1ccc([N+](=O)[O-])cc1", "note": "(tested in a mixture with another compound)", "activity change": "0.192% [at 42.5 µM, hits give high values]"},
      {"smiles": "C=CC(=O)OCCOC1C2CCC1C1CC=CC12", "note": "(stereo not given)", "activity change": "-1.29% [at 18.9 µM, hits give high values]"},
      {"smiles": "COc1cccc(-c2ccc(/C=C\\CN3CCCCCC3)cc2Cl)c1", "activity change": "-11.8%"},
      {"smiles": "CN1CCN(C)CC1", "activity change": "-1.38%"},
      {"smiles": "CC(C)(C)c1cc(CCC(=O)OCCSCCOC(=O)CCc2cc(C(C)(C)C)c(O)c(C(C)(C)C)c2)cc(C(C)(C)C)c1O", "activity change": "-0.611% [at 42.5 µM, hits give high values]"},
      {"smiles": "CCc1cccc(C)c1N(C(=O)CS(=O)(=O)O)C(C)COC", "note": "(stereo not given)", "activity change": "-0.862%"},
      {"smiles": "CC(C)(C)C1=CC(=O)C(C(C)(C)C)=CC1=O", "activity change": "5.13% [at 42.5 µM, hits give high values]"},
      {"smiles": "Nc1cc([N+](=O)[O-])ccc1Cl", "activity change": "-0.718%"},
      {"smiles": "O=c1[nH]cccc1O", "activity change": "-1.8%"},
      {"smiles": "CCCCCCCCCCCCCCCCCCNC(=O)OC1CCN(C(=O)OC[C@H](COC(=O)N(Cc2cccc[n+]2CC)C(=O)c2ccccc2OC)OC)CC1", "activity change": "-1.14% [at 42.5 µM, hits give high values]"},
      {"smiles": "O=C1C=CC(=O)N1c1cccc(N2C(=O)C=CC2=O)c1", "activity change": "-10.4%"},
      {"smiles": "NCc1cccc(C2CCN(C(=O)c3ccc(C#Cc4ccccc4F)o3)CC2)c1", "activity change": "-14.9%"},
      {"smiles": "CC/C=C\\C/C=C\\C/C=C\\CCCCCCCC(=O)OC", "activity change": "-2.6%"},
      {"smiles": "C1=CCCC1", "activity change": "-0.244%"},
      {"smiles": "O=c1cc[nH]cc1", "activity change": "-1.03%"},
      {"smiles": "O=S(=O)(c1ccc(OCc2ccccc2)cc1)c1ccccc1O", "activity change": "-0.0507%"},
      {"smiles": "[Cl][Eu]([Cl])[Cl]", "activity change": "5.99%"},
      {"smiles": "CCCCCN=C(N)N/N=C/c1c[nH]c2ccc(OC)cc12", "activity change": "-5.48% [at 42.5 µM, hits give high values]"},
      {"smiles": "CCOC(=O)[C@H](C)O", "activity change": "0.0384%"},
      {"smiles": "Cc1ccc(N=Nc2c(O)ccc3ccccc23)c(C)c1", "activity change": "4.98% [at 42.5 µM, hits give high values]"},
      {"smiles": "O=C(c1ccccc1)c1ccc(Cl)cc1", "activity change": "-0.294%"},
      {"smiles": "CC(CC(C)(C)C)CC(C)(C)CC(C)(C)C", "note": "(stereo not given)", "activity change": "-0.511% [at 42.5 µM, hits give high values]"},
      {"smiles": "COc1c(Br)cc(Br)c(C)c1Br", "activity change": "-1.46%"},
      {"smiles": "CC(O)(c1ccc(Cl)cc1)c1ccc(Cl)cc1", "activity change": "-2.91%"},
      {"smiles": "CC(C)(c1ccc(Oc2ccc(N)cc2)cc1)c1ccc(Oc2ccc(N)cc2)cc1", "activity change": "0.0088%"}
    ]}
  ]
}
